Data on five molecules can be found in PubChem BioAssay.

One assay concerns the target Albumin (Bos taurus) (UniProt P02769). Nature of the assay: compounds binding labelled BSA control protein – biochemical, small-molecule microarray, Alexa647 label, 635/667 nm fluorescence, artefact control for SMM control protein annotation, profiling panel (AID 1118).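 Note: score merges 667 nm emission intensity and signal-to-noise per printed compound spot.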 The following applies: BSA-A647 binding, fluorescence 635 nm, higher = more signal.
Assay [1] in a line: probe aXIP binding to arrayed compounds – biochemical, NeuroSMM set, 635/667 nm fluorescence, primary screen (AID 1119).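 Note: probe is the protein aXip251-270 applied at 1 µg/mL to compound-printed slides; binding of probe to printed compounds measured as 667 nm fluorescence plus signal to noise.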 The following applies: small-molecule microarray, higher = more signal, called active from +8 up or from −8 down.
The nature of assay [2]: probe aNOTCH3 binding on compound microarray – biochemical, small-molecule microarray, 635/667 nm fluorescence, primary screen (AID 1120).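 Note: probe is a biotin-tagged antibody raised against NOTCH3 rather than NOTCH3 protein; score merges spot fluorescence near 667 nm with spot signal to noise.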 The following applies: higher = more signal.
The nature of assay [3]: probe aNOTCH2 binding on compound microarray – biochemical, small-molecule microarray, 635/667 nm fluorescence, primary screen (AID 1121).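 Note: score merges feature fluorescence read at 667 nm with its signal to noise.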 The conditions noted are these: higher = more signal.
Assay [4] addresses Carbonic anhydrase 2 (Homo sapiens) (UniProt P00918). Nature of the assay: compounds binding carbonic anhydrase 2 – biochemical, small-molecule microarray, Alexa647-labelled CAII, profiling panel (AID 1122). The following applies: CAII-A647 binding fluorescence, higher = more signal.
Assay [5] can be described thus: COS7 lysate on small-molecule microarray, probe aHis, 635 nm (AID 1123).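 Note: z-score combines 667nm fluorescence intensity with signal-to-noise per printed compound spot.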 The conditions noted are these: COS7 cell lysate, fluorescence, higher = more signal.
A short description of assay [6]: probe aLAP1 signal on lysate-treated microarray – cell lysate, small-molecule microarray, COS7 lysate, primary screen (AID 1124).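 Note: lysate comes from COS7 cells expressing LAP1 and is applied at 0.3 µg/mL; score merges spot fluorescence near 667 nm with signal-to-noise over triplicate slides.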 The conditions noted are these: probe aLAP1, fluorescence, higher = more signal.
A further assay deals with Sam68 (KHDRBS1). Nature of the assay: compounds binding KHDRBS1 protein – biochemical, small-molecule microarray, 635 nm fluorescence, primary screen (AID 1125).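 Note: score merges 667 nm channel intensity with signal to noise over triplicate slides.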 The conditions noted are these: higher = more signal.
The test system of assay [7] is Chordin-like protein 2 (CHRDL2). In words: compounds binding chordin-like 2 – biochemical, small-molecule microarray, 635 nm fluorescence, primary screen (AID 1126).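 Note: printed compound slides probed with Chrdl2 protein at 4 µg/mL for 1 h at 4 C; score merges 667 nm emission intensity with signal to noise over three replicate slides.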 The following applies: fluorescence 635 nm, higher = more signal.
For assay [8], the target named is Concanavalin-A (Canavalia ensiformis) (UniProt P02866). Nature of the assay: compounds binding concanavalin A lectin – biochemical, small-molecule microarray, Alexa647 label, 635 nm, artefact control for SMM control protein annotation, primary screen (AID 1127).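 Note: z combines 667 nm emission intensity with signal-to-noise across three replicate slides.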 The conditions noted are these: ConA-A647 binding fluorescence, higher = more signal.
Assay [9] can be described thus: compounds binding Alexa647 anti-His antibody – biochemical, small-molecule microarray, 635 nm fluorescence, artefact control for SMM control protein annotation, primary screen (AID 1128).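 Note: score merges feature fluorescence with signal-to-noise for each printed compound spot.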 The following applies: higher = more signal.
For assay [10], the system named is Human papillomavirus type 1a E7 protein (residues 1-88). In words: HPV1a E7 small-molecule binders, primary screen, biochemical, small-molecule microarray, residues 1-88, 635 nm (AID 1129). The following applies: small-molecule microarray binding, fluorescence 635 nm; higher = more signal.
Assay [11] concerns the target Focal adhesion kinase 1 (Homo sapiens) (UniProt Q05397). In words: PTK2 protein binding on printed compound slides – biochemical, small-molecule microarray, 635/667 nm fluorescence, BSA, DTT, primary screen (AID 1130).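 Note: composite of spot emission at 667 nm and signal to noise over triplicate slides.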 The conditions noted are these: 635 nm fluorescence, higher = more signal.
In assay [12] the test system is Fibrinogen (Alexa647-labelled). In words: Alexa647-fibrinogen binding to printed small molecules – biochemical, small-molecule microarray, 635/667 nm fluorescence, artefact control for SMM control-protein annotation, profiling panel (AID 1131).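 Note: z-score merges 667 nm fluorescence with per-spot signal-to-noise over triplicate slides.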 The conditions noted are these: fibrinogen-A647 binding fluorescence, higher = more signal.
Assay [13] deals with Follistatin (Homo sapiens) (UniProt P19883). Nature of the assay: FST protein binding to printed compounds – biochemical, small-molecule microarray, 635/667 nm fluorescence, primary screen (AID 1132). The conditions noted are these: 635 nm fluorescence, higher = more signal.
In assay [14] the target is Fibroblast growth factor 2 (Homo sapiens) (UniProt P09038). In words: basic fibroblast growth factor binding to printed compounds – biochemical, small-molecule microarray, 635/667 nm fluorescence, primary screen (AID 1133). The following applies: FGF2, fluorescence 635/667, higher = more signal.
The nature of assay [15]: JC-1 mitochondrial potential readout, lung cancer cells – cell-based, A549, JC-1 fluorescence, basal, 24 h, 100 nL, profiling panel (AID 1138).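 Note: A549 lung adenocarcinoma cells under basal conditions with no added stimulus; test concentration not given here.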 The conditions noted are these: higher = more signal.
A further assay relates to Lefty1. Nature of the assay: Lefty1 protein binding to printed compounds – biochemical, small-molecule microarray, 635/667 nm fluorescence, primary screen (AID 1139). The following applies: fluorescence 635/667, higher = more signal.
Assay [16] concerns wheat germ agglutinin (Triticum aestivum), Alexa647-labelled. In words: Alexa647-WGA lectin binding to printed small molecules – biochemical, small-molecule microarray, 635/667 nm fluorescence, artefact control for SMM control-protein annotation, profiling panel (AID 1140).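 Note: score merges 667 nm feature emission with signal to noise over triplicate slides.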 The following applies: WGA-A647 binding, 635 nm fluorescence, higher = more signal.
In assay [17] the target is Luciferin 4-monooxygenase (Photinus pyralis) (UniProt P08659). In words: inhibition of purified Photinus pyralis luciferase – biochemical, luminescence, purified enzyme, 2006 set, primary screen (AID 1141).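 Note: cell-free assay with purified firefly luciferase at 100 ng per well in PBS; test concentration not given here.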 The following applies: purified firefly luciferase, SteadyGlo luminescence, 30 min; higher = more signal, called active from +8 up or from −8 down.

Molecules are shown by their SMILES. The source made the active and inactive calls.

Chain of Albumin (Bos taurus) (P02769 whole entry, looked up): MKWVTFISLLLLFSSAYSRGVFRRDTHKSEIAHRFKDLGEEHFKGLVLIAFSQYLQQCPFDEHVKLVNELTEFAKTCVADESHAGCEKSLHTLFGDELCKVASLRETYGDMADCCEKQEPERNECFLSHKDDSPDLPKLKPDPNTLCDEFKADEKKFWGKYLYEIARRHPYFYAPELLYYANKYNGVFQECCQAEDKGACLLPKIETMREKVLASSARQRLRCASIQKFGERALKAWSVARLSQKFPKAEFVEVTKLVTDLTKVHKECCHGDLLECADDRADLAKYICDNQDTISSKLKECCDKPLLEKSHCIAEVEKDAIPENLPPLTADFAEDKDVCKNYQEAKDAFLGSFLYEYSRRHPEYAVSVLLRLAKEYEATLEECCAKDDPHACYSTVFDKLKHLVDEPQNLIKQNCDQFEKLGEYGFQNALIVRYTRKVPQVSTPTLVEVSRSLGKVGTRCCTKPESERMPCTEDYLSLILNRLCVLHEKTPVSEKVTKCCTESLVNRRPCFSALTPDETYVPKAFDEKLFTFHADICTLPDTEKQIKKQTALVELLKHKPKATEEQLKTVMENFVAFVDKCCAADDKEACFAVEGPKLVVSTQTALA
Chain of Concanavalin-A (Canavalia ensiformis) (P02866 whole entry, looked up): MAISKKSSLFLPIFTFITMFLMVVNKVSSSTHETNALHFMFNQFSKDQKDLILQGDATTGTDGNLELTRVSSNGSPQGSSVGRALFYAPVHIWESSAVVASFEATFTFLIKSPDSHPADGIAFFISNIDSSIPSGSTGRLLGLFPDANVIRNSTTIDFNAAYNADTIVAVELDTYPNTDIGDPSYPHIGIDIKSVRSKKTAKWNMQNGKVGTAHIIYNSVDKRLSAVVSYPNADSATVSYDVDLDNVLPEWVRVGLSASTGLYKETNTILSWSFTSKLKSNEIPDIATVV
Chain of Follistatin (Homo sapiens) (P19883 whole entry, looked up): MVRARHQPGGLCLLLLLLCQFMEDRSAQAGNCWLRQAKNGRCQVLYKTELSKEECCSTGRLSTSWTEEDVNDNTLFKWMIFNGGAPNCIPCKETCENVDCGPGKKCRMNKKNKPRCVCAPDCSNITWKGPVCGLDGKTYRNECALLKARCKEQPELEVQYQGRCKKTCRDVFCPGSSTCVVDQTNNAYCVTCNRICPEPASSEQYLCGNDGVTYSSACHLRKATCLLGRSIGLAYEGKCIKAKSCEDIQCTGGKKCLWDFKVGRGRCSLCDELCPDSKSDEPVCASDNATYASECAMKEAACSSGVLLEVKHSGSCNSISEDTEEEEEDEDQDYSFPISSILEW
Chain of Focal adhesion kinase 1 (Homo sapiens) (Q05397 whole entry, looked up): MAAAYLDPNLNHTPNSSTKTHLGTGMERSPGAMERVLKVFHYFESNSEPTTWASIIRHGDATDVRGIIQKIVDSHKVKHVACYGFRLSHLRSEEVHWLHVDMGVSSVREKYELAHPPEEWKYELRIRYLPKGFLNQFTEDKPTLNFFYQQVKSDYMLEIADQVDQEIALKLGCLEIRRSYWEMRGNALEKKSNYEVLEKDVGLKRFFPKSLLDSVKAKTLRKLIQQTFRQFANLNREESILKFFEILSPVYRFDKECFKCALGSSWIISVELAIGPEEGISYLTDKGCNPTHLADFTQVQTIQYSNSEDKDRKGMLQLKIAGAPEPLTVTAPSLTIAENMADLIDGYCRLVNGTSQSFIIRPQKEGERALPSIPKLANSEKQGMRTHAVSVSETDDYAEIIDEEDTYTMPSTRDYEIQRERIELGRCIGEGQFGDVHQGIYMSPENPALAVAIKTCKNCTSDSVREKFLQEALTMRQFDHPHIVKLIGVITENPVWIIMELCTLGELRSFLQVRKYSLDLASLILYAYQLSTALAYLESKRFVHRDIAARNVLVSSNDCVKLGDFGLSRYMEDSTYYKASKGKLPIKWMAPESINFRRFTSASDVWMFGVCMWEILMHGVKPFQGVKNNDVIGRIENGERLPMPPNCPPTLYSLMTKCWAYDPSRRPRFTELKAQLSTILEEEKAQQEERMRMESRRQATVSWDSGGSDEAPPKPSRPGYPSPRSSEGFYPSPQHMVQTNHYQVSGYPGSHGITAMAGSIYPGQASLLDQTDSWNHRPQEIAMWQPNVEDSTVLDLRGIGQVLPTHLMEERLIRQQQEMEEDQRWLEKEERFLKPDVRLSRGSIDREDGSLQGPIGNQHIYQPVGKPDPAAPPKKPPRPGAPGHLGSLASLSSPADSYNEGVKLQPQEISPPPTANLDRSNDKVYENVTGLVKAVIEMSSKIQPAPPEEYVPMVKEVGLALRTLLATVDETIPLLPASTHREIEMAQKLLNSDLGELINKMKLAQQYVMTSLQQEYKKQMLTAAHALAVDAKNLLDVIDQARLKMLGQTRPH
Chain of Luciferin 4-monooxygenase (Photinus pyralis) (P08659 whole entry, looked up): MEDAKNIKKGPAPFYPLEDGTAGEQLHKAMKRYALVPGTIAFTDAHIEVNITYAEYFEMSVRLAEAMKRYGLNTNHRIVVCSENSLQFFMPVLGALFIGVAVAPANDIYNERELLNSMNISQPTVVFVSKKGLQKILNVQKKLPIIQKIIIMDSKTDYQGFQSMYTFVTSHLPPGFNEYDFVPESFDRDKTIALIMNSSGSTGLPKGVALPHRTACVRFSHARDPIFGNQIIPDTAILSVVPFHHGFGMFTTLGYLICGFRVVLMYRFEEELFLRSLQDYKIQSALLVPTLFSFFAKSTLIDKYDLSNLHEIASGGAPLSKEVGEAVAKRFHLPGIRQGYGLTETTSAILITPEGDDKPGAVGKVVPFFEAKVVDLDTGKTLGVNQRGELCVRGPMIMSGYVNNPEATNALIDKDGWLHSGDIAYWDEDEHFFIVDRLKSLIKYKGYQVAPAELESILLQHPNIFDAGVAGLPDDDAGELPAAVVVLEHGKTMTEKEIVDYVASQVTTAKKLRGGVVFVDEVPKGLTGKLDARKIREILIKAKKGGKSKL
Chain of Fibroblast growth factor 2 (Homo sapiens) (P09038 whole entry, looked up): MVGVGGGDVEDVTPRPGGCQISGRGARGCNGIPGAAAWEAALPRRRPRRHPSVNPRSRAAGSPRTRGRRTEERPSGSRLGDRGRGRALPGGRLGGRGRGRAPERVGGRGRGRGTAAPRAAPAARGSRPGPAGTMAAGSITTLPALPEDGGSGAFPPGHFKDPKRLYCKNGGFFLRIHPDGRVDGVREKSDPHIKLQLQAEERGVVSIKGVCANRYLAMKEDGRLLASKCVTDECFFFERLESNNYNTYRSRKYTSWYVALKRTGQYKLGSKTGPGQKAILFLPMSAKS

Regarding `CN(C)CCCC[C@@H]1NC(=O)[C@@H]2C[C@H](C(=O)NCCCCCNC(=O)CS)[C@H](c3cccc(OCCO)c3)N2C1=O`, the composite z-score with Albumin (Bos taurus) is 0.786; in assay [2], -0.15; in assay [3] it was -0.167; in assay [4], 0.82; in [5], 0.356; in assay [6], 0.303. For the same molecule, the composite z-score with Sam68 (KHDRBS1) worked out at 0.528; in [7], 0.728; in assay [8], 0.65; in assay [9] it was 2.04; in [10] it was 0.05; in assay [11], 0.387. Besides, the composite z-score turned out to be 0.119 in assay [12]; 1.49 in [13]; 1.65 in [14]; 1.45 with Lefty1; 0.626 in assay [16]. Also, the composite Z-score in assay [1] was 1.6 (inactive). In addition, the z-score is 0.43 in [15] and -0.673 (inactive) in assay [17].

Regarding `C[N+](C)(C)CCCCNC(=O)[C@@H]1C[C@@H]2C(=O)NCC(=O)N2[C@@H]1c1cccc(OCCO)c1`, the composite z-score is -0.656 in the assay with Albumin (Bos taurus); 0.0297 in assay [2]; -0.19 in assay [3]; 0.434 in assay [4]; 2.15 in [5]; 1.27 in assay [6]. Also, the composite z-score was 0.781 in the assay on Sam68 (KHDRBS1); 1.29 in [7]; 1.14 in assay [8]; 2.59 in [9]; 1.15 in [10]; -0.421 in assay [11]. Besides, the composite z-score stood at 0.78 in assay [12]; 1.49 in assay [13]; 1.94 in assay [14]; 1.6 with Lefty1; 1.02 in assay [16]. Besides, the composite Z-score in assay [1] was 0.617 (inactive). In addition, the z-score in assay [15] is 1.87; in assay [17], -1.9 (inactive).

In the case of `CCOC(=O)C[C@H]1[C@H](OC(=O)c2ccc(-c3ccccc3)cc2)[C@@H](NC(=O)c2ccccc2)c2cc(OCCCO)ccc2N1C(=O)c1ccccc1`, the composite z-score was 0.842 in the assay with Albumin (Bos taurus); 0.0162 in [2]; -0.0232 in assay [3]; 0.395 in assay [4]; 1.67 in [5]; 0.658 in assay [6]. The composite z-score with Sam68 (KHDRBS1) is 1.33; in [7] it was -0.519; in assay [8] it was 0.818; in assay [9], 0.698; in [10], 0.925; in assay [11], 0.372. The composite z-score in assay [12] was 0.851; in assay [13], -0.129; in assay [14], 0.253; with Lefty1, -0.0764; in assay [16], 0.646. Also, in assay [1], the composite Z-score was 0.0948 (inactive). Further, the z-score in [15] is 2.3; in [17] it was -0.517 (inactive).

On to `CC(C)(C)OC(=O)CC[C@@]12N=C(c3ccc(OCCCO)cc3)O[C@@H]1c1ccccc1N(Cc1ccccc1)C2=O`, for which the composite z-score is 0.0674 in the assay with Albumin (Bos taurus); -0.122 in [2]; -0.0318 in [3]; 0.434 in assay [4]; 1.67 in [5]; 0.583 in assay [6]. Also, the composite z-score with Sam68 (KHDRBS1) is 1.15; in assay [7], 0.145; in assay [8] it was 1.05; in assay [9], 2.92; in assay [10] it was 1; in assay [11] it was 1.16. Moreover, the composite z-score came out at 0.214 in assay [12]; 1.39 in [13]; 0.54 in assay [14]; 0.345 in the assay on Lefty1; 0.036 in assay [16]. Also, in assay [1], the composite Z-score was 1.83 (inactive). Moreover, the z-score in assay [15] was 1.43; in assay [17], -2.14 (inactive).

Turning to `COc1ccc([Si](C)(C)[C@H]2[C@H](CC(=O)N(CCO)Cc3ccccc3)O[C@@]3(C(=O)N(Cc4cccc(N5C(=O)COc6ccccc65)c4)c4ccccc43)[C@@H]2C)cc1`, the composite z-score in the assay with Albumin (Bos taurus) is -1.06; in assay [2], 0.0961; in assay [3], -0.118; in assay [4], 0.462; in assay [5] it was 1.69; in assay [6] it was -0.045. The composite z-score amounted to 0.897 in the assay with Sam68 (KHDRBS1); 0.81 in [7]; 1.06 in [8]; 1.11 in assay [9]; 0.965 in [10]; 1.45 in assay [11]. Moreover, the composite z-score amounted to 0.147 in [12]; 1.05 in assay [13]; 1.52 in assay [14]; 1.26 in the assay with Lefty1; 0.528 in assay [16]. Also, the composite Z-score in assay [1] is 0.616 (inactive). Besides, the z-score was -0.0909 in assay [15] and -1.8 (inactive) in assay [17].
